± gives the standard deviation.

This experiment concerns OVCAR-3-derived ovarian cancer stem-like cells (spheroids). In words: cell growth relative to untreated control; higher = more growth (less inhibition). Conditions: 2.29 µM; 96 h. Put shortly:
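Percent growth was calculated against untreated wells once blanks were subtracted and Grubbs outliers removed. The cells were OVCAR-3 spheroid-derived stem-like cells, trypsinized and plated at 50,000 cells/mL in stem cell medium on ultra-low attachment 96-well plates for a 24 h preincubation. They were then exposed to compounds at 2.29 uM for 96 h at 37°C, 5% CO2, in 4 replicate wells, and viability was measured by TOX8 resazurin fluorescence (ex 560/em 590 nm) after 4 h.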
`C(=N\NC1=NCCN1)/c1c2ccccc2c(/C=N/NC2=NCCN2)c2ccccc12` yielded a cell growth of 21.4 ± 5.8%.

As for `COc1ccc2cc(CN3CCC(C4CCN(Cc5ccc6cc(OC)ccc6c5)CC4)CC3)ccc2c1`, the cell growth turned out to be 110 ± 24%.

Turning to `COc1nc(C(Cl)(Cl)Cl)c(Cl)c(OC)c1Cl`, the cell growth is 112 ± 17%.

On to `CC(C)(C)NCCC(O)c1cc(C(F)(F)F)nc2c(C(F)(F)F)cccc12` (stereo not drawn), for which the cell growth is 108 ± 23%.

With `CC1OC1C(=O)C1(O)C(C)C(O)C23OC2(C(O)c2c(O)cccc2C3=O)C1O` (stereo not drawn), the cell growth came out at 23.6 ± 6.9%.

Compound `OCc1ccc(-c2ccc(-c3ccc(CO)s3)o2)s1` yielded a cell growth of 92.2 ± 21%.

As for `C/C(=N\NC(=S)N(C)C)c1ccccn1.[Cu][Br]`, the cell growth worked out at 11.1 ± 5.9%.

`C=CCOC1OC(CO[Si](C)(C)C(C)(C)C)C(OCc2ccccc2)C(OCc2ccccc2)C1OCc1ccccc1` (stereo not drawn): the cell growth was 116 ± 18%.

Turning to `Cc1ccc(C2NC(=O)c3ccccc3N2)s1` (stereo not drawn), the cell growth came out at 60.4 ± 16%.

As to `Nc1nc(N)c(N=Nc2ccccc2)c(=O)[nH]1`, the cell growth came out at 84.4 ± 21%.

Take `Cc1ccc(/C=C2\CNC/C(=C\c3ccc(C)cc3)C2=O)cc1`: the cell growth turned out to be 44.5 ± 10%.

For the compound `CN(C)CCOC1(Cc2ccc(F)cc2)CCC(C(C)(C)C)CC1` (stereo not drawn), the cell growth worked out at 109 ± 34%.

For the compound `COc1cc(O)c2c(c1)C(=O)c1cc3c(c(O)c1C2=O)C(OC1OC(C)C(O)C(O)C1OC)C(OC)C(C)(O)C3=O` (stereo not drawn), the cell growth is 17.1 ± 7.5%.

The compound `O=C(NCCCCCCCCNC(=O)c1cccc2ccccc12)c1cccc2ccccc12` had a cell growth of 80.8 ± 18%.

For `N[C@H](C(=O)O)[C@H]1ON=C(Cl)[C@H]1O`, the cell growth stood at 91.4 ± 16%.

Compound `CCOC(=O)Cc1cc(=O)oc2cc(O)ccc12` registered a cell growth of 80.4 ± 11%.

Turning to `NC(=O)c1csc(C2OC(CO)C(O)C2O)n1` (stereo not drawn), the cell growth was found to be 90.6 ± 11%.

As to `C=C(C)[C@@H]1CC[C@]2(C(=O)O)CC[C@]3(C)[C@H](CC[C@@H]4[C@@]5(C)CC[C@H](O)C(C)(C)[C@@H]5CC[C@]43C)[C@@H]12`, the cell growth was found to be 76 ± 22%.

The record behind these values is the supplement of paper PMC3484114.
